Source: PubChem BioAssay (Tox21)
Inconclusive results are not listed. Calls of active or inactive are those of the source. Unless noted, calls follow the shape of the dose curve; as a rule, active = well fitted curve in the direction sought with a large enough effect in the repeat runs; inconclusive = weak or mixed curves; inactive = no such curve, though single readings can be large; an effect the other way counts as inactive or inconclusive.

How the values were obtained:
[1] = qHTS assay to identify small molecule agonists of the peroxisome proliferator-activated receptor delta (PPARd) signaling pathway - cell viability counter screen (AID 743211); also: % is scaled to controls: 0 for no effect and ±100 for the full control effect; nearly all actives have a fitted effect of over 55% in size
Summary of the method: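 Following 5 h plating at 37 C and 5% CO2, PPARd UAS-bla HEK293H cells took up test compounds for 17 h. Viability was quantified by luminescence 30 min after CellTiter-Glo addition at room temperature.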

[2] = biological target: Peroxisome proliferator-activated receptor delta (Homo sapiens) (UniProt Q03181); experiment: qHTS assay to identify small molecule agonists of the peroxisome proliferator-activated receptor delta (PPARd) signaling pathway (AID 743212; calls by dose curve;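 also: HEK293H cells with PPARd UAS beta-lactamase reporter GeneBLAzer system; % is scaled to controls: 0 for no effect and ±100 for the full control effect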)
Sequence of Peroxisome proliferator-activated receptor delta (Homo sapiens) (Q03181 whole entry, looked up): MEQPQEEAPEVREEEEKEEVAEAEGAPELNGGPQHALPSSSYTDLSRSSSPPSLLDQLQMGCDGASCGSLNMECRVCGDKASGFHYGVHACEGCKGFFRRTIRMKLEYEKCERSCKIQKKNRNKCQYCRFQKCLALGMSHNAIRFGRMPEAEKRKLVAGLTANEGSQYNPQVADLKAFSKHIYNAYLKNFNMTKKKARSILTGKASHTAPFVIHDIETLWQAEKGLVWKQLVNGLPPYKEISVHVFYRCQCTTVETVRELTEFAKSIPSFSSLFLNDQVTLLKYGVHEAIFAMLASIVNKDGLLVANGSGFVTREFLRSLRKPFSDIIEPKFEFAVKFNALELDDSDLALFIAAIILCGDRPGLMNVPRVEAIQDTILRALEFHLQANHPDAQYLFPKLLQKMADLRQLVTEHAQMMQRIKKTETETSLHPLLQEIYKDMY
Summary of the method: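 Beta-lactamase reporter readout: a ratiometric FRET signal from the LiveBLAzer substrate after 2 h at room temperature. Compound exposure at 37 °C in PPARδ-bla HEK293H cells driven by an upstream activator sequence.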

[3] = qHTS assay to identify small molecule antagonists of the peroxisome proliferator-activated receptor delta (PPARd) signaling pathway - cell viability counter screen (AID 743213); also: % is scaled to controls: 0 for no effect and ±100 for the full control effect; nearly all actives have a fitted effect of over 50% in size
Summary of the method: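 Same-well viability: cells pre-incubated 5 h, dosed with compound plus 300 nM L165041, kept 17 h at 37 C, FRET substrate 2 h RT, then CellTiter-Glo 30 min RT and luminescence.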

[4] = biological target: Peroxisome proliferator-activated receptor delta (Homo sapiens) (UniProt Q03181); experiment: qHTS assay to identify small molecule antagonists of the peroxisome proliferator-activated receptor delta (PPARd) signaling pathway (AID 743215; active = well fitted inhibition curve with a large enough effect in the signal ratio in the repeat runs, not every such curve was filed as active; the % refers to the signal ratio;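 also: cells stimulated with agonist L165041 at 300 nM final during compound exposure; series mostly up to about 62 µM; % is scaled to controls: 0 for no effect and ±100 for the full control effect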)
Summary of the method: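 Here, a reporter line (HEK293H, beta-lactamase under a UAS) measures PPARd signaling. Compounds are tested against agonist L165041 at 300 nM final concentration over 17 h at 37 C, with fluorescence read after substrate.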

[5] = qHTS assay to identify small molecule antagonists of the farnesoid-X-receptor (FXR) signaling pathway - cell viability counter screen (AID 743221; active = well fitted cell-killing curve with a large enough effect in the repeat runs, not every such curve was filed as active; also: % is scaled to controls: 0 for no effect and ±100 for the full control effect; nearly all actives have a fitted effect of over 50% in size)
Summary of the method: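 Compound effects on cell number were measured as CellTiter-Glo luminescence in HEK 293T cells expressing FXR-UAS-bla, after 16 h at 37 C with 50 uM CDCA (final).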

[6] = biological target: Vitamin D3 receptor (Homo sapiens) (UniProt P11473); experiment: qHTS assay to identify small molecule agonists of the vitamin D receptor (VDR) signaling pathway (AID 743222; calls by dose curve; also: % is scaled to controls: 0 for no effect and ±100 for the full control effect)
Sequence of Vitamin D3 receptor (Homo sapiens) (P11473 whole entry, looked up): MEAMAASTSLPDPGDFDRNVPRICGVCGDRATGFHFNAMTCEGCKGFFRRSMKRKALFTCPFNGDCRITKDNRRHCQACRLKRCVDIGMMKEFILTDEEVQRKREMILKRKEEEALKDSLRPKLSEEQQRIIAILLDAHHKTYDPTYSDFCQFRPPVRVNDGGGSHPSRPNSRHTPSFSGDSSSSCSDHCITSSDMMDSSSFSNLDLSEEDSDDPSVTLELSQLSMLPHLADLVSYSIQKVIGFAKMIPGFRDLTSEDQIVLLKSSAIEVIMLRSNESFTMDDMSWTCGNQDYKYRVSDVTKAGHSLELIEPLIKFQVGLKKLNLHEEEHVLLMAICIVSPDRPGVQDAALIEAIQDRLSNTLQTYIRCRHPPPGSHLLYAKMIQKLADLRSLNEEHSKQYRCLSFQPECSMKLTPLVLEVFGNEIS
Summary of the method: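 Tox21 cell reporter format: VDR-bla line, 16 h compound exposure in 5% CO2 at 37C, then fluorescence intensity after 2 h with LiveBLAzer B/G FRET substrate.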

[7] = biological target: Vitamin D3 receptor (Homo sapiens) (UniProt P11473); experiment: qHTS assay to identify small molecule antagonists of the vitamin D receptor (VDR) signaling pathway (AID 743223; active = well fitted inhibition curve with a large enough effect in the signal ratio in the repeat runs, not every such curve was filed as active; the % refers to the signal ratio; also: % is scaled to controls: 0 for no effect and ±100 for the full control effect)
Summary of the method: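 Beta-lactamase activity in VDR-bla cells is measured by FRET substrate fluorescence (2 h, room temperature) after cells spend 16 h at 37C with test compound and 3 nM final 1alpha,25-dihydroxyvitamin D3.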

[8] = qHTS assay to identify small molecule agonists of the vitamin D receptor (VDR) signaling pathway - cell viability counter screen (AID 743224); also: series mostly up to about 63 µM; % is scaled to controls: 0 for no effect and ±100 for the full control effect; nearly all actives have a fitted effect of over 50% in size
Summary of the method: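 CellTiter-Glo viability readout on VDR-bla cells, measured after 16 h of compound treatment at 37C in the same wells.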

[9] = qHTS assay to identify small molecule antagonists of the vitamin D receptor (VDR) signaling pathway - cell viability counter screen (AID 743225); also: % is scaled to controls: 0 for no effect and ±100 for the full control effect; nearly all actives have a fitted effect of over 50% in size
Summary of the method: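 In this counter screen, VDR-bla HEK 293T cells receive test compound plus 3 nM final calcitriol for 16 h at 37C. Room-temperature steps of 2 h with the beta-lactamase substrate, then 30 min with CellTiter-Glo, precede the luminescence read.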

[10] = qHTS assay to identify small molecule agonists of the NFkB signaling pathway (AID 1159509; active = well fitted curve in the direction sought with a large enough effect in the signal ratio in the repeat runs, not every such curve was filed as active; the % refers to the signal ratio)
Summary of the method: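 Agonist activity was read as beta-lactamase-driven FRET change (460 and 530 nm emission, 405 nm excitation) following 1.5 hr substrate loading at room temperature. Beforehand, ME-180 NFkB-bla reporter cells were treated with compounds for 5 hr at 37 C.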

[11] = qHTS assay to identify small molecule agonists of the NFkB signaling pathway - cell viability counter screen (AID 1159515; calls by dose curve; also: series mostly up to about 61 µM; % is scaled to controls: 0 for no effect and ±100 for the full control effect; nearly all actives have a fitted effect of over 55% in size)
Summary of the method: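 Tox21 library compounds were tested for cytotoxicity against NFkB-bla ME-180 cells during a 5 hr exposure at 37 C. CellTiter-Glo luminescence served as the viability read-out.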

[12] = qHTS assay to identify small molecule agonists of the endoplasmic reticulum stress response signaling pathway (AID 1159516; active = well fitted activation curve with a large enough effect in the signal ratio in the repeat runs, not every such curve was filed as active; the % refers to the signal ratio; also: % is scaled to controls: 0 for no effect and ±100 for the full control effect)
Summary of the method: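 Fluorescence at 460 and 530 nm (405 nm excitation) reports beta-lactamase from an ER stress response element in HeLa cells treated 5 hr at 37 C.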

[13] = qHTS assay to identify small molecule agonists of the endoplasmic reticulum stress response signaling pathway - cell viability counter screen (AID 1159517; calls by dose curve)
Summary of the method: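 ESRE-bla HeLa cells (1,500/well) were plated overnight at 37 C and exposed to compounds for 5 hr. After the 2 hr beta-lactamase substrate read, CellTiter-Glo went into the same wells, and luminescence was read after 30 min at room temperature.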

[14] = qHTS assay to identify small molecule antagonists of the retinoid-related orphan receptor gamma (ROR-gamma) signaling pathway - cell viability counter screen (AID 1159520)
Summary of the method: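 Cytotoxicity was read from cellular ATP (CellTiter-Glo luminescence) after 16 hr at 37 C with 1 uM doxycycline induction. The inducer was added 2 hr after compound transfer to Tet-on ROR gamma CHO cells.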

[15] = biological target: Nuclear receptor ROR-gamma (Homo sapiens) (UniProt P51449); experiment: qHTS assay to identify small molecule antagonists of the retinoid-related orphan receptor gamma (ROR-gamma) signaling pathway (AID 1159521)
Summary of the method: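 Screening format: cell-based luciferase reporter in CHO cells with doxycycline-inducible RORγ. Compound pre-exposure lasts 2 h, doxycycline is 1 uM final, induction runs 16 h at 37 C, and ONE-Glo luminescence is read.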

[16] = qHTS assay to identify small molecule agonists of the AP-1 signaling pathway - cell viability counter screen (AID 1159525; calls by dose curve; also: nearly all actives have a fitted effect of over 55% in size)
Summary of the method: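 Intracellular ATP by Cell Titer Glo luminescence (30 min, RT) in the same ME-180 AP-1-bla wells after the 5 h compound exposure at 37 °C. Normalised to tetra n-octyl ammonium bromide and DMSO controls.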

[17] = qHTS assay to identify small molecule agonists of the AP-1 signaling pathway (AID 1159526; calls by dose curve; also: % is scaled to controls: 0 for no effect and ±100 for the full control effect)
[18] = qHTS assay to identify small molecule agonists of the farnesoid-X-receptor (FXR) signaling pathway - cell viability counter screen (AID 743218); also: % is scaled to controls: 0 for no effect and ±100 for the full control effect; nearly all actives have a fitted effect of over 45% in size
Summary of the method: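 Quantitative HTS counter screen measuring ATP-based viability via CellTiter-Glo luminescence in HEK 293T cells carrying a UAS-driven beta-lactamase reporter, after 16 h compound exposure at 37 C.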

[19] = biological target: Bile acid receptor (Homo sapiens) (UniProt Q96RI1); experiment: qHTS assay to identify small molecule antagonists of the farnesoid-X-receptor (FXR) signaling pathway (AID 743217; active = well fitted inhibition curve with a large enough effect in the signal ratio in the repeat runs, not every such curve was filed as active; the % refers to the signal ratio; also: % is scaled to controls: 0 for no effect and ±100 for the full control effect)
Sequence of Bile acid receptor (Homo sapiens) (Q96RI1 whole entry, looked up): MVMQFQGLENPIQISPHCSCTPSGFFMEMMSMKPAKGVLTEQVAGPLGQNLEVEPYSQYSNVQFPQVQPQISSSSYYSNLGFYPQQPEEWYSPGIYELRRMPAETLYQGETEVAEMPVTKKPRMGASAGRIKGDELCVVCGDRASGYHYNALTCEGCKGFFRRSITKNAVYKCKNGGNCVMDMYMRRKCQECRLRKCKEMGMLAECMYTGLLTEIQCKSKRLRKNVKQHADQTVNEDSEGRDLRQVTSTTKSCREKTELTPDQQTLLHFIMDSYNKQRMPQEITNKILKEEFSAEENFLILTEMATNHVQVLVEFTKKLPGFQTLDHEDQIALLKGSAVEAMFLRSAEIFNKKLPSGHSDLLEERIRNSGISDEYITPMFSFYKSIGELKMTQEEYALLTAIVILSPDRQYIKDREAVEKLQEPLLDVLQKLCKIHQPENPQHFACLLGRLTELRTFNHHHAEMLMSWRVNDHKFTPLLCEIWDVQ
Summary of the method: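 Test compounds are pin-transferred onto FXR-bla HEK 293T cells, then chenodeoxycholic acid is added at 50 uM final. After 16 h at 37 °C, LiveBLAzer B/G substrate is applied for 2 h at room temperature and fluorescence read.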

[20] = biological target: Bile acid receptor (Homo sapiens) (UniProt Q96RI1); experiment: qHTS assay to identify small molecule agonists of the farnesoid-X-receptor (FXR) signaling pathway (AID 743220; active = well fitted activation curve with a large enough effect in the signal ratio in the repeat runs, not every such curve was filed as active; the % refers to the signal ratio; also: % is scaled to controls: 0 for no effect and ±100 for the full control effect)
Summary of the method: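 FXR-UAS-bla HEK 293T cells carrying a UAS-driven beta-lactamase reporter were plated for 5 h at 37C/5% CO2, then exposed to DMSO-dissolved Tox21 10K compounds for 16 h at 37C. A LiveBLAzer B/G FRET substrate was loaded for 2 h at room temperature before fluorescence reading.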

CC(C)(O)c1ccccc1
inactive: Potency [1] | outcome [2] | Potency [3] | outcome [4] | Potency [5] | outcome [6] | outcome [7] | outcome [8] | outcome [9] | outcome [10] | outcome [11] | outcome [12] | outcome [13] | Potency [14] | Potency [15] | outcome [16] | Potency [17]

NC(=O)c1ncn([C@@H]2O[C@H](CO)[C@@H](O)[C@H]2O)c1O
inactive: Potency [1] | outcome [2] | Potency [3] | outcome [4] | outcome [18] | Potency [5] | outcome [8] | outcome [9] | outcome [10] | outcome [11] | outcome [12] | outcome [13] | Potency [14] | Potency [15] | outcome [16] | Potency [17]

CC(C)(C)N(CCO)CCO
inactive: Potency [1] | outcome [2] | Potency [3] | outcome [19] | outcome [18] | outcome [20] | Potency [5] | outcome [6] | outcome [7] | outcome [8] | outcome [9] | outcome [10] | outcome [11] | outcome [12] | outcome [13] | Potency [14] | Potency [15] | outcome [16] | Potency [17]

Cc1cc(C)cc(OCC2CNC(=O)O2)c1 (stereo not given)
inactive: Potency [1] | outcome [2] | Potency [3] | outcome [19] | outcome [18] | outcome [20] | Potency [5] | outcome [6] | outcome [7] | outcome [8] | outcome [9] | outcome [10] | outcome [11] | outcome [12] | outcome [13] | Potency [14] | Potency [15] | outcome [16] | Potency [17]

CCCCCCCCCCCCCCCCCCOCC(O)CO (stereo not given)
inactive: Potency [1] | outcome [2] | Potency [3] | outcome [4] | outcome [18] | Potency [5] | outcome [7] | outcome [8] | outcome [9] | outcome [10] | outcome [11] | outcome [12] | outcome [13] | Potency [14] | Potency [15] | outcome [16] | Potency [17]

CN(C)N=Nc1ccccc1
inactive: Potency [1] | outcome [2] | Potency [3] | outcome [18] | Potency [5] | outcome [6] | outcome [7] | outcome [8] | outcome [9] | outcome [10] | outcome [11] | outcome [12] | outcome [13] | Potency [14] | Potency [15] | outcome [16] | Potency [17]

Cn1ccc2cc3c(cc21)CCN3C(=O)Nc1cccnc1
inactive: Potency [1] | outcome [2] | Potency [3] | outcome [19] | outcome [7] | outcome [8] | outcome [9] | outcome [10] | outcome [11] | outcome [12] | outcome [13] | activity, negative = cytotoxicity [14] -0.672% [at 19 µM] | activity change, negative = inhibition [15] 207% [at 19 µM] | viability change, negative = cytotoxic [16] 0.227% [at 15.8 µM] | activation [17] -5.75% [at 15.8 µM]

CC(C)CCCCCCN
inactive: Potency [1] | outcome [2] | Potency [3] | outcome [18] | Potency [5] | outcome [6] | outcome [8] | outcome [9] | outcome [10] | outcome [11] | outcome [12] | outcome [13] | Potency [14] | Potency [15] | outcome [16] | Potency [17]

C=C(C)C(=O)NCCCN(C)C
inactive: Potency [1] | outcome [2] | Potency [3] | outcome [18] | Potency [5] | outcome [6] | outcome [7] | outcome [8] | outcome [9] | outcome [10] | outcome [11] | outcome [12] | outcome [13] | Potency [14] | Potency [15] | outcome [16] | Potency [17]

O=C(O)CCNC(=O)c1ccc(N=Nc2ccc(O)c(C(=O)O)c2)cc1
inactive: Potency [1] | outcome [2] | Potency [3] | outcome [19] | outcome [18] | Potency [5] | outcome [8] | outcome [9] | outcome [10] | outcome [11] | outcome [12] | outcome [13] | Potency [14] | Potency [15] | outcome [16] | Potency [17]

CC(C)(O)Cc1ccccc1
inactive: Potency [1] | outcome [2] | Potency [3] | outcome [4] | Potency [5] | outcome [6] | outcome [8] | outcome [9] | outcome [10] | outcome [11] | outcome [12] | outcome [13] | Potency [14] | Potency [15] | outcome [16] | Potency [17]

CCN1CCCC(OC(=O)C(c2ccccc2)c2ccccc2)C1 (stereo not given)
inactive: Potency [1] | outcome [2] | Potency [3] | outcome [18] | outcome [20] | Potency [5] | outcome [8] | outcome [9] | outcome [10] | outcome [11] | outcome [12] | outcome [13] | Potency [14] | Potency [15] | outcome [16] | Potency [17]

CC1=CCC2C(C1)C2(C)C (stereo not given)
inactive: Potency [1] | outcome [2] | Potency [3] | outcome [19] | outcome [18] | Potency [5] | outcome [6] | outcome [8] | outcome [9] | outcome [10] | outcome [11] | outcome [12] | outcome [13] | Potency [14] | Potency [15] | outcome [16] | Potency [17]

CCC(C)OC(=O)N1CCCCC1CCO (stereo not given)
inactive: Potency [1] | outcome [2] | Potency [3] | outcome [19] | Potency [5] | outcome [6] | outcome [7] | outcome [8] | outcome [9] | outcome [10] | outcome [11] | outcome [12] | outcome [13] | Potency [14] | Potency [15] | outcome [16] | Potency [17]

CC1(C)OC(=O)Nc2ccc(Br)cc21
inactive: Potency [1] | outcome [2] | Potency [3] | outcome [18] | outcome [20] | Potency [5] | outcome [6] | outcome [7] | outcome [8] | outcome [9] | outcome [10] | outcome [11] | outcome [12] | outcome [13] | Potency [14] | Potency [15] | outcome [16] | Potency [17]

C=C(C)C(=O)NCCC[N+](C)(C)C
inactive: Potency [1] | outcome [2] | Potency [3] | outcome [19] | Potency [5] | outcome [6] | outcome [7] | outcome [8] | outcome [9] | outcome [10] | outcome [11] | outcome [12] | outcome [13] | Potency [14] | Potency [15] | outcome [16] | Potency [17]

C=C(C)[C@@H]1CCC2=CC(=O)C[C@@H](C)[C@]2(C)C1
inactive: Potency [1] | outcome [2] | Potency [3] | outcome [4] | Potency [5] | outcome [6] | outcome [8] | outcome [10] | outcome [11] | outcome [12] | outcome [13] | Potency [14] | Potency [15] | outcome [16] | Potency [17]
